# Only some compounds are listed: those with a hit (about 3.6% of all), similar ones and a draw of the others.
# CRFR2-BP antag = blocks CRF-induced signaling of the CRF-BP/CRF-R2 complex; HEK293 CRF-R2/CRF-BP, CRF-induced calcium fluorescence; inhibition, % at 11.8 µM; hit rate 0.59% among 350,000; AID 588475;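 active means inhibition of the ligand-induced calcium signal above about 50% at the single tested concentration, limit read from the data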
# NadD block = blocks S. aureus nicotinate mononucleotide adenylyltransferase. purified NadD enzyme, colorimetric absorbance read-out. inhibition, % at 20 µM. AID 602399. hit rate 0.78% among 360,000; in the data active means inhibition above about 26%
# Myeloid diff MLP = myeloid differentiation induction. ER-HoxA9 myeloid progenitors, lysozyme-GFP differentiation, flow cytometry. calls only at 10 µM. hit rate 1% among 360,000. AID 624256;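 active means normalized GFP-positive differentiation at or above the plate's own cutoff, the solvent-only control mean plus 3 SD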;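 further: cells exposed to compound for four days before flow analysis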
# NRP1-CendR mod = alters CendR peptide binding to human NRP-1; O14786; FAM-RPARPAR peptide binding to NRP-1, fluorescence polarization; inhibition, % at 25 µM; hit rate 0.85% among 360,000;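 active means inhibition or corrected inhibition above about 18%, plus a signal ratio from 0.5 to 1.5, limit read from the data, passing the limit was not always enough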
# FAS-TE inh = FAS thioesterase (human) inhibition; P49327; recombinant FAS-TE, OMFH fluorogenic substrate, fluorescence endpoint; inhibition, % at 15 µM; hit rate 0.67% among 360,000; AID 602261;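 active means compounds whose normalised, plate-corrected inhibition of enzyme fluorescence in the single-dose primary screen is 50% or more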
# Myeloid diff CP1 = promotes myeloid progenitor differentiation. ER-HoxA9 myeloid progenitors, GFP/Mac1 double-positive flow. hit rate 2% among 2,300. shares compounds with Myeloid diff MLP. calls only. AID 651706;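 active means share of green or green-and-red cells above 9 and 9% in run 1 or 4 and 3% in run 2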
# GFP autofluor = flagged as fluorescent in myeloid differentiation counter-screen; AID 651707; fluorescence response, % (test concentration not listed); shares compounds with Myeloid diff MLP; ER-HoxA9 myeloid progenitors, no estrogen, GFP autofluorescence flow cytometry; vehicle wells 0%, positive control 100%; hit rate 7.4% among 2,300;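 active means over 5% cells positive for green fluorescent reporter, or over 2% positive for both it and APC stain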
# Numbers stand for hits; 0 = inactive; - = no result shown; + = active, no number.
SMILES,CRFR2-BP antag,NadD block,Myeloid diff MLP,NRP1-CendR mod,FAS-TE inh,Myeloid diff CP1,GFP autofluor
COc1ccc(C2C(C(=O)N3CCC4(CC3)OCCO4)c3cc(OC)c(OC)cc3C(=O)N2C)cc1 (configuration not stated),0,0,0,0,0,0,0
O=C(CCc1ccccc1)N1Cc2cc(N3CCOCC3)ccc2-n2nncc2C1,-,0,0,0,0,-,-
CC(=O)N1CC(=O)Nc2ccc(Cl)cc2C1c1ccc(F)cc1 (configuration not stated),0,0,0,0,0,-,-
CN1CCC(c2c[nH]c3ccc(O)cc23)CC1,0,0,0,0,0,-,-
CN(CCOc1ccc(C=C2C(=O)NC(=O)NC2=O)cc1)c1ccccn1,0,0,0,0,0,0,0
Cc1ccc(N=C(/N=C(\N)N[N+](=O)[O-])Nc2ccc(C)cc2)cc1,0,0,0,0,0,0,0
O=c1[nH]c(=S)n(C2CC2)c(O)c1/C=N/Nc1cccc2ccccc12,0,30,0,0,0,0,0
COC(=O)[C@]1(C)C[C@H]1[C@H](NP(=O)(c1ccccc1)c1ccccc1)c1ccccc1,0,0,0,0,0,0,0
CCCCCCn1c(O)c(C=NC2CCN(Cc3ccccc3)CC2)c(=O)[nH]c1=O,0,0,0,0,0,-,-
CN(c1ccc(O)cc1)c1ccc([N+](=O)[O-])c2nonc12,0,0,+,0,0,0,0
O=c1[nH]c(=S)n(C2CC2)c(O)c1/C=N/Nc1ccccc1,0,0,0,0,0,-,-
CC1OC(OC2C=C3CCC4C(CCC5(C)C(c6ccc(=O)oc6)CCC45O)C3(C)CC2)C(O)C(OC2OC(CO)C(O)C(O)C2O)C1O (configuration not stated),0,0,-,0,0,-,-
CCOC(=O)c1c(C)n(Cc2ccc(F)cc2)c2ccc(O)cc12,0,0,0,0,0,-,-
CCOP(=S)(OCC)c1ccc(N(C)C)cc1,0,0,+,0,0,0,0
O=[N+]([O-])c1ccc(N2CCCCCC2)c2nonc12,0,0,0,0,0,-,-
CCOC(=O)C1=C(C)c2ccccc2OC1(C(=O)OCC)c1ccccc1 (configuration not stated),0,0,0,0,0,0,0
CC1CCCC(C)N1/N=C/c1c[nH]c2ccc(Br)cc12 (configuration not stated),0,0,0,0,0,0,0
COC(=O)C1=C(c2cc3ccccc3s2)C[C@@H]2CC[C@H]1N2C(=O)NCC1CC1,0,0,0,0,0,0,0
CC(=O)NN1C(=O)c2ccccc2NC1c1cccnc1 (configuration not stated),0,0,0,0,0,-,-
CCCNC(=O)N1[C@H]2CC[C@@H]1C(C(=O)OC)=C(c1ccc(Cl)c(C(F)(F)F)c1)C2,0,0,0,0,0,0,0
COC(=O)C1=C(c2ccc(Cl)c(C(F)(F)F)c2)C[C@@H]2CC[C@H]1N2C(=O)N1CCCC1,0,0,0,0,0,0,0
C[C@]12CCC(=O)C=C1CCC1C2CC[C@@]2(C)C1CC[C@@]2(O)CC#N (some centres not stated),0,0,+,0,0,0,0
CN(C/N=C(\N)N[N+](=O)[O-])S(=O)(=O)c1ccccc1,0,0,0,0,0,-,-
Cc1ccc(C(=O)N/C(=C\Cl)P(=O)(c2ccccc2)c2ccccc2)cc1,0,0,0,0,0,-,-
O=C(CF)N(O)c1ccc(C=Cc2ccccc2)cc1,0,0,-,0,0,-,-
SMILES,CRFR2-BP antag,NadD block,Myeloid diff MLP,NRP1-CendR mod,FAS-TE inh,Myeloid diff CP1,GFP autofluor
Nc1cc(Cl)cc(Cl)c1,0,0,0,0,0,-,-
CNS(=O)(=O)c1ccc(N=Cc2c(O)n(-c3ccccc3)c(=O)[nH]c2=O)cc1,0,0,0,0,0,-,-
O=c1c2ccccc2nc(/C=C/c2ccc(O)c(O)c2)n1-c1ccccc1,0,0,0,0,0,0,0
COC(=O)NC(=C(Cl)Cl)P(=O)(c1ccccc1)c1ccccc1,0,0,+,0,0,0,0
COC(=O)C1=C(c2cc3ccccc3s2)C[C@@H]2CC[C@H]1N2C(=O)NC1CC1,0,0,0,0,0,-,-
CCN(CC)CCCN=Cc1c(O)n(-c2ccccc2F)c(=O)[nH]c1=O,0,0,0,0,0,-,-
OCC[n+]1c2ccccc2nc2ccc(N3CCOCC3)cc21,0,0,+,0,0,0,0
CCS(=O)(=O)CCSP(=O)(OC)OC,0,0,0,0,0,-,-
Cc1cccc(NC(=O)CN2CCN(C(=O)COc3cccc(Br)c3)CC2)c1C,0,0,0,0,0,-,-
O=C1NC(=S)NC(=O)C1=Cc1ccc(OCc2ccccc2)cc1,0,0,0,0,0,-,-
CCOC(=O)C(NC(C)=O)C(OC(C)=O)c1cccc(N(CCCl)CCCl)c1 (configuration not stated),0,0,0,0,0,-,-
c1cc(OCCN2CC2)ccn1,0,0,0,0,0,-,-
CCN(CC)CCCN=Cc1c(O)n(-c2cccc(C)c2C)c(=O)[nH]c1=O,0,0,+,0,0,0,0
O=P(CN1CCN(c2ccccc2)CC1)(N1CCCCC1)N1CCCCC1,0,0,+,34,0,0,0
CCc1cc2c(cc1-c1csc(C/C(N)=N/O)n1)C(C)(C)CCC2(C)C,0,0,+,0,0,0,0
CCOC(=O)c1c(C)n(COCCO)c2ccc(O)cc12,0,0,0,0,0,0,0
